About 83,000 compounds went through this panel and 20% of them were active in at least one assay; those are over-represented in the sample as a whole.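 Cell lines were cultured in 96-well plates, exposed to a single compound concentration, and assessed for percent growth 48 hours later.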 Unmarked numbers belong to inactive results. Active and inactive are the calls of the source. Rule for the calls: active = growth percent below 10; inactive = the rest.

Test systems include EKVX NSCLC; SN12C renal; UO-31 renal; TK-10 renal; ACHN renal; CAKI-1 renal; A498 renal; CCRF-CEM leukemia; MOLT-4 leukemia; SR leukemia; RPMI-8226 leukemia; OVCAR-8 ovarian; OVCAR-5 ovarian; OVCAR-4 ovarian; SK-OV-3 ovarian; IGROV1 ovarian; OVCAR-3 ovarian; NCI/ADR-RES ovarian.
Common to all, as to experiment: NCI-60 one-dose screen, 48 h (100 = growth as untreated, 0 = no growth, -100 = all killed)
Settings in all cases: 10 µM unless noted

In the case of `CC1=CC2c3oc(-c4ccccc4)c(C(=O)c4ccccc4)c3CNC2C=C1` (stereo unspecified), the growth in the assay on EKVX NSCLC is 107%; with SN12C renal it was 88.5%; in the assay with UO-31 renal, 72.2%; in the assay with TK-10 renal it was 96%; in the assay with ACHN renal, 87.4%; in the assay on CAKI-1 renal, 94.8%. The growth with A498 renal was 100%; with CCRF-CEM leukemia, 76.1%; in the assay on MOLT-4 leukemia it was 101%; in the assay on SR leukemia, 89.6%; with RPMI-8226 leukemia, 105%; with OVCAR-8 ovarian, 83.6%. Moreover, the growth in the assay on OVCAR-5 ovarian is 88.8%; in the assay on OVCAR-4 ovarian, 117%; with SK-OV-3 ovarian it was 83.3%; in the assay on IGROV1 ovarian, 102%; with OVCAR-3 ovarian, 106%; with NCI/ADR-RES ovarian, 94.6%.
With `Cc1nc(-c2cn3c(n2)-c2ccc(-c4cnn(C(C)(C)C(N)=O)c4)cc2OCC3)n(C(C)C)n1`, the growth with EKVX NSCLC is 36.1%; with SN12C renal it was 25.7%; with UO-31 renal it was 5.32% (active); in the assay with TK-10 renal it was 8.61% (active); in the assay with ACHN renal, 15.9%; with CAKI-1 renal, 21.1%. In addition, the growth is -31.3% (active) with A498 renal; 26.4% with CCRF-CEM leukemia; 15.2% with MOLT-4 leukemia; 30.1% in the assay with SR leukemia; 39.3% with RPMI-8226 leukemia; 32.9% in the assay on OVCAR-8 ovarian. For the same molecule, the growth is 28.8% in the assay on OVCAR-5 ovarian; 62.5% in the assay with OVCAR-4 ovarian; -22.1% (active) with SK-OV-3 ovarian; -10.7% (active) with IGROV1 ovarian; 24.5% in the assay on OVCAR-3 ovarian; 39.2% with NCI/ADR-RES ovarian.
`O=C(O)C1(Cc2cccc(Nc3nccs3)n2)CCC(Oc2cccc(Cl)c2F)CC1` (stereo unspecified): the growth in the assay on EKVX NSCLC was 90.9%; with SN12C renal it was 73.4%; with UO-31 renal it was 73.5%; in the assay with TK-10 renal, 63.8%; in the assay with ACHN renal, 68.4%; with CAKI-1 renal, 66.9%. Moreover, the growth is 72% with A498 renal; 62.6% with CCRF-CEM leukemia; 67.4% in the assay on MOLT-4 leukemia; 47.5% in the assay with SR leukemia; 59.8% in the assay with RPMI-8226 leukemia; 56.6% in the assay with OVCAR-8 ovarian. For the same molecule, the growth was 80.1% in the assay with OVCAR-5 ovarian; 106% in the assay on OVCAR-4 ovarian; 62.7% in the assay on SK-OV-3 ovarian; 76.7% in the assay on IGROV1 ovarian; 71.2% in the assay on OVCAR-3 ovarian; 46.4% in the assay on NCI/ADR-RES ovarian.
In the case of `COC(=O)N[C@@H](C)CNc1nccc(-c2cn(C(C)C)nc2-c2cc(Cl)cc(NS(C)(=O)=O)c2F)n1`, the growth in the assay on EKVX NSCLC is 63.1%; in the assay with SN12C renal it was 66.9%; with UO-31 renal, 16.9%; in the assay with TK-10 renal, 52%; in the assay with ACHN renal, 28%; in the assay with CAKI-1 renal, 34.2%. Further, the growth in the assay with A498 renal was 31.9%; with CCRF-CEM leukemia, 89.8%; in the assay on MOLT-4 leukemia, 67.4%; with SR leukemia, 51.7%; in the assay on RPMI-8226 leukemia, 113%; with OVCAR-8 ovarian it was 72.5%. Also, the growth with OVCAR-5 ovarian was 42.9%; in the assay with OVCAR-4 ovarian, 71.4%; in the assay with SK-OV-3 ovarian, 22.8%; with IGROV1 ovarian, 42.2%; in the assay with OVCAR-3 ovarian, 87%; in the assay on NCI/ADR-RES ovarian, 96.8%.
With `NC(=O)Nc1cc(-c2cccc(F)c2)sc1C(=O)N[C@H]1CCCNC1`, the growth was 4.42% (active) in the assay on EKVX NSCLC; -5.05% (active) in the assay with SN12C renal; -95.4% (active) in the assay with UO-31 renal; -66.3% (active) in the assay on TK-10 renal; 3.94% (active) in the assay with ACHN renal; -82.3% (active) in the assay on CAKI-1 renal. For the same molecule, the growth with A498 renal was -83.7% (active); with CCRF-CEM leukemia, 4.63% (active); in the assay on MOLT-4 leukemia, 2.79% (active); in the assay with SR leukemia it was -6.47% (active); in the assay with RPMI-8226 leukemia it was 6.16% (active); in the assay on OVCAR-8 ovarian, -15.2% (active). In addition, the growth was 2.28% (active) in the assay with OVCAR-5 ovarian; 25.5% in the assay on OVCAR-4 ovarian; -46.4% (active) with SK-OV-3 ovarian; -50.5% (active) with IGROV1 ovarian; -1.15% (active) in the assay on OVCAR-3 ovarian; 10% in the assay on NCI/ADR-RES ovarian.
As to `Nc1cc(C(F)(F)F)c(-c2cc(N3CCOCC3)nc(N3CCOCC3)n2)cn1`, the growth in the assay on EKVX NSCLC is -13.4% (active); in the assay with SN12C renal, -3.99% (active); in the assay on UO-31 renal, -34.4% (active); with TK-10 renal, -35.4% (active); in the assay with ACHN renal, -8.54% (active); with CAKI-1 renal it was -25.1% (active). In addition, the growth is -80.4% (active) with A498 renal; 4.63% (active) in the assay on CCRF-CEM leukemia; -11.9% (active) with MOLT-4 leukemia; -6.66% (active) in the assay on SR leukemia; -6.64% (active) in the assay on RPMI-8226 leukemia; -24.2% (active) in the assay with OVCAR-8 ovarian. The growth is -17.3% (active) with OVCAR-5 ovarian; -11.9% (active) in the assay with OVCAR-4 ovarian; -54.8% (active) in the assay with SK-OV-3 ovarian; -44.6% (active) in the assay on IGROV1 ovarian; -9.69% (active) with OVCAR-3 ovarian; -20.2% (active) in the assay on NCI/ADR-RES ovarian.
For `O=C(Nc1cnn2ccc(N3CCC[C@@H]3c3cc(F)ccc3F)nc12)N1CC[C@H](O)C1`, the growth is 99.5% in the assay with EKVX NSCLC; 81.1% in the assay with SN12C renal; 82.8% in the assay with UO-31 renal; 99.8% with TK-10 renal; 103% with ACHN renal; 88.3% with CAKI-1 renal. Also, the growth in the assay with A498 renal was 2.72% (active); in the assay with CCRF-CEM leukemia it was 95.5%; in the assay with MOLT-4 leukemia, 96.8%; in the assay on SR leukemia, 72.1%; in the assay with RPMI-8226 leukemia, 91.1%; with OVCAR-8 ovarian it was 80.4%. For the same molecule, the growth with OVCAR-5 ovarian is 114%; with OVCAR-4 ovarian, 117%; with SK-OV-3 ovarian it was 79.6%; in the assay on IGROV1 ovarian, 105%; in the assay with OVCAR-3 ovarian it was 99.9%; with NCI/ADR-RES ovarian, 97%.
Consider `CCN1CCN(Cc2ccc(Cc3ncc(F)c(-c4cc(F)c5nc(C)n(C(C)C)c5c4)n3)nc2)CC1`, for which the growth in the assay with EKVX NSCLC is 59.6%; in the assay with SN12C renal, 48.9%; with UO-31 renal, 11.8%; in the assay with TK-10 renal it was 35.1%; with ACHN renal it was 27.3%; in the assay with CAKI-1 renal it was 24%. Also, the growth with A498 renal is 34.5%; in the assay on CCRF-CEM leukemia it was 22.3%; in the assay on MOLT-4 leukemia, 13.4%; in the assay with SR leukemia, -12.4% (active); in the assay on RPMI-8226 leukemia it was 44.8%; with OVCAR-8 ovarian, 68.3%. Besides, the growth was 46.5% in the assay with OVCAR-5 ovarian; 69.5% in the assay on OVCAR-4 ovarian; 22.4% in the assay with SK-OV-3 ovarian; 37.3% in the assay with IGROV1 ovarian; 63.2% with OVCAR-3 ovarian; 72.3% in the assay on NCI/ADR-RES ovarian.
For `Cc1nc2ccc(-n3ncc(C(=O)c4cc5ccccc5[nH]4)c3N)cc2[nH]1`, the growth with EKVX NSCLC is 63.9%; with SN12C renal, 61.2%; in the assay with UO-31 renal, 48.9%; in the assay on TK-10 renal, 71.3%; in the assay with ACHN renal it was 49.8%; in the assay on CAKI-1 renal, 62.2%. The growth with A498 renal is 8.03% (active); in the assay with CCRF-CEM leukemia, 43.8%; with MOLT-4 leukemia, 25.1%; with SR leukemia it was 14.6%; with OVCAR-8 ovarian, 41.9%; with OVCAR-5 ovarian it was 65.9%. The growth with OVCAR-4 ovarian was 71.1%; in the assay on SK-OV-3 ovarian, 49.6%; with IGROV1 ovarian, 37.2%; with OVCAR-3 ovarian, 63.2%; in the assay with NCI/ADR-RES ovarian, 66%.

For the origin of these results see PubChem BioAssay (NCI).
